From PubChem
TEAD-YAP inh: TEAD-YAP interaction inhibition, primary screen, TEAD-YAP interaction inhibitor project, luminescence, HEK-TIYL cells; TEAD-Gal4/YAP UAS-luciferase luminescence; inhibition, % at 9.12 µM; 1.4% of 640,000 active; AID 1259422, 2018; in the data active means inhibition above about 32%
MITF inh: MITF inhibitors, primary screen, biochemical, AlphaScreen, human; AID 1259374, 2018; AlphaScreen MITF homodimerization, bead proximity signal; inhibition, % at 2.6 µM; 0.91% of 650,000 active; Microphthalmia-associated transcription factor (Homo sapiens), O75030; in the data active means inhibition above about 50%
GPR151 ag: activators of human GPR151, primary screen, cell-based, PathHunter beta-arrestin, luminescence; activation, % at 11.2 µM; PathHunter beta-arrestin GPR151 cells; AID 1508602, 2020; G-protein coupled receptor 151 (Homo sapiens), Q8TDV0; 1% of 650,000 active; in the data active means activation above about 4.9%
FBW7 act: FBW7 E3 ligase activators, primary screen, biochemical, AlphaScreen, human; AlphaScreen FBW7–phospho-cyclin E peptide binding, activator screen; 0.13% of 650,000 active; normalized activity (activation), % at 26.1 µM; in the data active means normalized activity above about 1.9%;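 further: purified mutant Fbw7 with reduced substrate affinity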
GPR151 confirm: GPR151 activators, triplicate retest, confirmation, cell-based, PathHunter beta-arrestin, luminescence. activation, % at 11.2 µM. 6,700 tested, under 10 active. shares compounds with GPR151 ag. AID 1508609, 2020. GPR151 PathHunter beta-arrestin cells, 90 min; % of EA-reagent control over plate median;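 active means mean percent activation across replicates above the confirmation screen cutoff of 4.91%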
GPR119 ag: GPR119 activators in beta-arrestin cells, counter-screen for GPR151 activator project, cell-based, PathHunter beta-arrestin, luminescence, triplicate; 0.3% of 6,700 active; activation, % at 11.2 µM; AID 1508611, 2020; 90 min; 0 = compound-well median, 100 = enzyme-acceptor control; shares compounds with GPR151 ag;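 active means mean percent activation in the counterscreen above 29.09%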;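 further: counterscreen on off-target GPR119 to flag nonselective hits from the GPR151 activator screen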
Target sequence (Q8TDV5 whole entry, looked up): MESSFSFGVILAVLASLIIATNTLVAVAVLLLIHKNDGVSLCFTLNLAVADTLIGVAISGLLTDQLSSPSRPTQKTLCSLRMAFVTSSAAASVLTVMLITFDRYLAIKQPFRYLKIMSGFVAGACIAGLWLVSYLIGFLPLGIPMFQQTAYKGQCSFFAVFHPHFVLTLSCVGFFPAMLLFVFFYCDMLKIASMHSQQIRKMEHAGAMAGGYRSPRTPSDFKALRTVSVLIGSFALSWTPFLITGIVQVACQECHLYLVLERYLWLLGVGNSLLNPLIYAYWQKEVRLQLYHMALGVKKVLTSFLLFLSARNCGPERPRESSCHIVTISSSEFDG
Hits are given with their value; . = inactive; / = no result given; ! = not confirmed by another sample. Most compounds without a hit are left out; they make up all but 3.4% or so of the library.

SMILES	TEAD-YAP inh	MITF inh	GPR151 ag	FBW7 act	GPR151 confirm	GPR119 ag
CCOC(=O)c1[nH]c(C)c(C(=O)NCc2ccc(OC)cc2)c1C	.	.	.	.	/	/
CC(=O)N1CCc2cc(Br)cc(S(=O)(=O)NC3CCCc4ccccc43)c21 (centres undefined)	.	.	5.1	.	.	.
C[C@]1(Cn2ccnn2)[C@H](C(=O)O)N2C(=O)C[C@H]2S1(=O)=O	.	.	10!	.	.	.
O=C(NCCCN1CCOCC1)/C(=C/c1ccc(-c2cccc(C(F)(F)F)c2)o1)NC(=O)c1ccc(Cl)cc1	.	.	9.4	.	.	.
O=C1CSC(c2cccc([N+](=O)[O-])c2)N1Cc1ccccc1 (centres undefined)	.	.	10	.	.	.
CCOC(=O)N1CCN(C(=S)Nc2cc(OC)ccc2OC)CC1	.	.	5.2	.	.	.
c1ccc(N2CCCCC2)c(Nc2nc3ccccc3n3nnnc23)c1	.	.	6.0	.	.	.
Cc1cc(C)c(C#N)c(SCc2nnc(-c3ccc(Cl)cc3)o2)n1	.	.	.	.	/	/
Cc1cccc(C)c1NC(=O)CN(C)C(=O)c1ccc([N+](=O)[O-])o1	.	.	.	.	/	/
CN(C)CCOCCOc1ccc(Cl)cc1C(C)(C)C	.	.	.	.	/	/
O=C(Nc1nonc1C(=O)c1ccccc1)c1ccccc1F	.	.	.	.	/	/
CCOC(=O)C1CCN(CNC(=O)c2cccnc2)CC1	.	.	.	.	/	/
CCOc1ccccc1/C=N\NC(=O)c1cccnc1	.	.	.	.	/	/
O=C(N/N=C/c1cccs1)C1CC(=O)N(c2ccc(Cl)cc2)C1 (centres undefined)	.	.	12	.	.	.
CC(C(=O)Nc1ncn[nH]1)c1ccc([N+](=O)[O-])cc1 (centres undefined)	.	.	.	.	/	/
CCn1c(SCC(=O)c2ccccc2)nc2c(c1=O)SC(C)C2 (centres undefined)	.	.	5.3	.	.	.
CCCOc1ccc(/C=C2/C(=O)ON=C2C)cc1OCC	.	.	.	.	/	/
COc1ccc(S(=O)(=O)N(CC(=O)NCc2cccnc2)C2CCCCC2)cc1OC	.	.	5.2	.	.	.
CCOc1cccc(C2C(C(=O)OCCOC)=C(C)NC3=C2C(=O)CC(C)(C)C3)c1 (centres undefined)	.	.	.	.	/	/
CC(=O)c1ccc(NC(=O)NNC(=O)c2ccccn2)cc1	.	.	.	.	/	/
COc1ccccc1CN1CCNC(=O)C1CC(=O)NCc1csc(C)n1 (centres undefined)	.	.	5.8	.	.	.
CSc1ccc(S(=O)(=O)Nc2ccc(S(=O)(=O)Nc3cccc(C)c3)cc2)cc1	.	.	.	.	/	/
Cc1cccc(-n2cc(-c3ccccc3)nc2SCC(=O)Nc2ccc(Cl)cc2)c1	.	.	6.3	.	.	.
O=C(c1ccccc1)c1ccc(-n2ccnc2)c([N+](=O)[O-])c1	.	.	7.3	.	.	.
COc1cc(C)ccc1OCCCN1CC(C)OC(C)C1 (centres undefined)	.	.	.	.	/	/
SMILES	TEAD-YAP inh	MITF inh	GPR151 ag	FBW7 act	GPR151 confirm	GPR119 ag
COc1cccc(/C=N/Nc2ccc(S(=O)(=O)O)cc2)c1O	.	.	.	.	/	/
O=C(Nc1ccccc1)C(N1CCCCC1)N1CCCCC1	.	.	.	.	/	/
Cc1ccc2c(c1)cc1c(=O)n(CC(=O)NCCN3CCOCC3)nc(C)n12	.	.	.	.	/	/
CCOc1ccc(-c2cnc(N)n2C)cc1	.	.	5.4	.	.	.
CCOCC(=O)Nc1cc([N+](=O)[O-])ccc1C	.	.	6.2	.	.	.
Cc1ccc(NC(=O)CN(c2ccc3c(c2)OCO3)S(C)(=O)=O)cc1Cl	.	.	5.1	.	.	.
Cc1cc(NCc2ccccc2)nc(-c2ccc(N3CCN(C)CC3)cc2)n1	.	.	14	.	.	.
CC(=O)c1cccc(Nc2c(-c3ccc(C)cc3)c(=O)c2=O)c1	.	.	.	.	/	/
CCOc1ccc2nc(SCCC(=O)Nc3ccc(OC)cc3)sc2c1	.	.	.	.	/	/
CCOC(=O)c1sc2ncn(/N=C/N(C)C)c(=O)c2c1C	.	.	7.1	.	.	.
COc1cccc(/C=C/C(=O)Nc2ccc3nc(N4CCCCC4)cc(C)c3c2)c1OC	.	.	5.4	.	.	.
Cc1ccc2nc(-c3ccc(NC(=O)COc4ccc(C(C)(C)C)cc4)cc3)sc2c1	.	.	.	.	/	/
Cc1csc(CN(C)C(=O)CC2C(=O)NCCN2CCC(C)C)n1 (centres undefined)	.	.	.	.	/	/
Cc1cc(OCCCN2CCNCC2)ccc1[N+](=O)[O-]	.	.	.	.	/	/
CCSCCOC(=O)C1=C(C)NC2=C(C(=O)CC(c3cccs3)C2)C1c1ccc(F)cc1 (centres undefined)	.	.	.	.	/	/
O=C(CSc1cccc[n+]1[O-])Nc1ccc(S(=O)(=O)N2CCCC2)cc1	.	.	6.4	.	.	.
O=C(CNC(=O)c1cc(N2CCOCC2)ccn1)Nc1ccc(F)c(F)c1F	.	.	5.0	.	.	.
CCN(CCN(C)C)Cc1cc(OC)c(OC)cc1[N+](=O)[O-]	.	.	5.3	.	.	.
O=C(Cc1ccccc1)NCC(=O)OCc1ccc(Cl)cc1	.	.	.	.	/	/
O=C(NC(c1ccccc1)c1ccccc1)C1CCCc2c1[nH]c1ccc(Cl)cc21 (centres undefined)	.	.	.	.	/	/
Cc1ccc(-n2c(C)c3c(C)nnc(C)c3c2C)cc1N	.	.	5.3	.	.	.
O=C(Nc1cccc(C(F)(F)F)c1)Nc1cc(F)c(F)cc1Cl	.	.	.	.	/	/
CC(C)N1CCCc2cc(C=O)ccc21	.	.	.	.	/	/
Cc1ccc(C)n1-c1ccc(-c2ccnc(-c3ccncc3)n2)cc1	.	.	5.4	.	.	.
COc1cccc2cc(-c3ccc4c(c3)OCO4)c(=O)oc12	.	.	5.2	.	.	.
O=C(NS(=O)(=O)c1ccccc1)c1ccccc1O	.	.	5.6	.	.	.
COc1cccc(-c2nn(C)c3sc(C(=O)N4CCCC4)cc23)c1	.	.	.	.	/	/
O=C(OCc1ccccc1)/C(=C/c1c[nH]c2ccccc12)[N+](=O)[O-]	.	.	5.5	.	.	.
CCc1ccc(NC(=O)CSc2c(CC(C)C)cnc3c2c(=O)n(C)c(=O)n3C)cc1	.	.	.	.	/	/
